Drawing on PubChem BioAssay (EPA / NIEHS), this text covers outcome and AC50 for ten compounds.

Each structure is given as a SMILES string. Where “and” joins values, the source holds several entries; their conditions need not be identical. Equal values may be shown once. Records with an inconclusive call do not appear. The source holds several records for some structures; these can differ, active in one and inactive in another. Calls of active or inactive are those of the source. Rule for the calls: active = hit-call score of the fitted dose curve at least 0.9, where 1 is the maximum; inconclusive = response in the unintended direction; inactive = score below 0.9.

Sequence of Estrogen receptor beta (Homo sapiens) (Q92731 whole entry, looked up, the tested form may be a part): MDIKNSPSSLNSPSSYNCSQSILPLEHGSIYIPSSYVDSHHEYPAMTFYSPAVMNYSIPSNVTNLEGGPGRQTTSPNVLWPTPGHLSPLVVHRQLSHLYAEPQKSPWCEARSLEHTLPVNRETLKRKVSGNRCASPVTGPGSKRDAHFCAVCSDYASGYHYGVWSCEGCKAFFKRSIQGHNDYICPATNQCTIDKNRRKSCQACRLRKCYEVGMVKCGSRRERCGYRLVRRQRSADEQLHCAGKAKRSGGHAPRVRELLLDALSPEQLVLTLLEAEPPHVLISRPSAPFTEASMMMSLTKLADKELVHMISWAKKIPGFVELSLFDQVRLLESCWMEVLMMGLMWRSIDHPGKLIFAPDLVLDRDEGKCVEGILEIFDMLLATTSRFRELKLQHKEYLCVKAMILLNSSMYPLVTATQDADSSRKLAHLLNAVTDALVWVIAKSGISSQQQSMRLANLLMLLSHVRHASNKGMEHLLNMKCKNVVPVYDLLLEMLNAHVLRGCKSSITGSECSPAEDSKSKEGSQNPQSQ

For the first experiment, the target named is AR (gene 367) (UniProt P10275). Put plainly: ACEA_AR_agonist_80hr: ACEA Biosciences xCELLigence Real-Time Cell Analysis on Androgen Receptor Agonism for Proliferation (AID 2283783).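 Note: hits increase impedance growth signal above DMSO baseline.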 The essentials: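 Eight concentrations, 1:4 serial dilution from a 100 uM final top, in biological duplicate. Impedance-based real-time growth of 22Rv1 cells after overnight baseline, recorded hourly and read at 80 hours. Controls: testosterone, MG132, assay media.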
Sequence of AR (gene 367) (P10275 whole entry, looked up): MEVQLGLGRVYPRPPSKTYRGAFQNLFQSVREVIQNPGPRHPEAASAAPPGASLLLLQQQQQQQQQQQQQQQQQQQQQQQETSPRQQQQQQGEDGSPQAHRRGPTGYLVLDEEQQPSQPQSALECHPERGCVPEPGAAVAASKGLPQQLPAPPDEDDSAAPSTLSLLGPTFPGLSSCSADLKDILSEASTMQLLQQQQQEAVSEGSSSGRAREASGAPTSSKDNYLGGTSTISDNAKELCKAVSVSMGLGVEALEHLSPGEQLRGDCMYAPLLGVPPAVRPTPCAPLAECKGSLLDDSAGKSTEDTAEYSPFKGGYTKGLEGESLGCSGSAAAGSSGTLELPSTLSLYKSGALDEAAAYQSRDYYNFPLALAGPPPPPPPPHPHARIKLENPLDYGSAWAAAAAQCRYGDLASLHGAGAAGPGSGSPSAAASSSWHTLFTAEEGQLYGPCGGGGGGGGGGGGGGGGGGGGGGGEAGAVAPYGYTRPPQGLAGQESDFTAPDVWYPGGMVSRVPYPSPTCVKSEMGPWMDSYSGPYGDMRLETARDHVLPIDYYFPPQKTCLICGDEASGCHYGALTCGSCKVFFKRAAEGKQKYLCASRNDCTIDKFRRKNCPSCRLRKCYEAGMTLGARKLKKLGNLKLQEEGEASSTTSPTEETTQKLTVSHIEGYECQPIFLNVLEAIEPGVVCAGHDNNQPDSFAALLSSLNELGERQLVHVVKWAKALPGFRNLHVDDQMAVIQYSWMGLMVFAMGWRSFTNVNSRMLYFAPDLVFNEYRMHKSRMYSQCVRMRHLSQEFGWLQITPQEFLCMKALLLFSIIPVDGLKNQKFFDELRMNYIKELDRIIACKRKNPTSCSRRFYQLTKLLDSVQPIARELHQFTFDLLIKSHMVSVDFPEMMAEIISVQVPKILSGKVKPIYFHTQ
On to `N#CCC#N`, for which the call was inactive. Same read-out and setting: as for `O=C1c2ccccc2C(=O)C1C(=O)C(c1ccccc1)c1ccc(Cl)cc1` (centres undefined), the entry is “inactive”. The same measure, in the same setting: for `O=C(CCl)Nc1ccccc1` the value was “inactive”; for `C=CC(Cl)CCl` (centres undefined), “inactive”; for `CC(C)N(C(=O)CCl)c1ccccc1`, “inactive”.

The next experiment deals with AR (gene 367) (UniProt P10275). Put plainly: ACEA_AR_antagonist_80hr: ACEA Biosciences xCELLigence Real-Time Cell Analysis on Androgen Receptor Antagonism for Proliferation (AID 2283787).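 Note: 22Rv1 human prostate cancer cells with growth followed by electrical impedance; hits lower the impedance growth signal relative to DMSO.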 The essentials: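 Impedance-based real-time growth of 22Rv1 prostate cells, read 80 h after dosing. Eight concentrations, 1:4 series, top 100 uM final (0.5% DMSO), n = 2; signal decrease scored against DMSO.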
Take `N#CCC#N`: the outcome was inactive.

`O=C1c2ccccc2C(=O)C1C(=O)C(c1ccccc1)c1ccc(Cl)cc1` (centres undefined): the AC50 (usually the concentration at which the activity in the assay is half-maximal) is 25 µM (active). On the same count and under the same terms, for `CC(=Cc1ccccc1)[N+](=O)[O-]` the value was 6.33 µM (active).

With `COCCl`, the compound was classed as inactive. As to `O=C(CCl)Nc1ccccc1`, the AC50 is 16.6 µM (active). On the same count and under the same terms, as for `O=C(NC(=O)c1c(F)cccc1F)Nc1cc(Cl)c(OC(F)(F)C(F)C(F)(F)F)cc1Cl` (centres undefined), the figure is 6.32 µM (active).

As to `C=CC(Cl)CCl` (centres undefined), the compound was called inactive.

The next experiment has as its system turtle Estrogen Receptor (ERa), gene 101933533. Put plainly: ATG_trERa_XSP2: Attagene TRANS-FACTORIAL Multi-Species (XSP2) HepG2 Assay for turtle Estrogen Receptor (ERa) (AID 2283812).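 Note: actives raise reporter signal above DMSO so AC50 reflects agonist activity.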 The essentials: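 Readout is reporter mRNA quantified by RT-PCR with capillary electrophoresis after 24 h compound exposure, increase relative to DMSO. Uses transiently transfected human HepG2 liver cells carrying a chimeric turtle ERa-Gal4 receptor driving GAL4-UAS reporters.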
Take `CC(O)(CS(=O)(=O)c1ccc(F)cc1)C(=O)Nc1ccc(C#N)c(C(F)(F)F)c1` (centres undefined): the compound was classed as inactive. Regarding `COCCl`, the call was inactive. `Oc1cc(Cl)c(Cl)cc1Cl`: the AC50 is 13 µM (active) and 6.06 µM (active).

A further experiment concerns the target Estrogen receptor beta (Homo sapiens) (UniProt Q92731). Put plainly: ATG_hERb_XSP2: Attagene TRANS-FACTORIAL Multi-Species (XSP2) HepG2 Assay for human Estrogen Receptor (ERb) (AID 2283813).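 Note: actives raise reporter mRNA above DMSO so AC50 reflects agonist induction.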 The gist of the method: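 Transient TRANS reporter system in HepG2: after 24 h of chemical, RNA is reverse-transcribed, reporter cDNA amplified, FAM-labelled and sized by capillary electrophoresis. Induction of the human ERb-Gal4 reporter is measured relative to DMSO.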
As for `CC(O)(CS(=O)(=O)c1ccc(F)cc1)C(=O)Nc1ccc(C#N)c(C(F)(F)F)c1` (centres undefined), the call was inactive. Same read-out and setting: as for `COCCl`, the entry is “inactive”. Turning to `Oc1cc(Cl)c(Cl)cc1Cl`, the AC50 is 20.3 µM (active) and the outcome was inactive.
